In test [1] the test system is Zika virus NS2B-NS3 protease (linked construct). Put plainly: Primary screen NINDS Rhodamine qHTS for Zika virus inhibitors (AID 1347160). For activity change, negative = inhibition: % is set by controls: 0 for no effect and ±100 for the full control effect. Note: nearly all actives have a fitted effect of over 55% in size. Note: potency is the fitted concentration of half-maximal effect. Summed up:
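Percent inhibition, normalized to uninhibited and enzyme-free controls, is fitted to a 4-parameter Hill equation. Fluorescence change comes from a 15-min cleavage of 1.5 microM bis-peptide Rhodamine110 substrate by 25 nM linked NS2B-NS3 at room temperature.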
A general note: Quantitative high-throughput screening tests each substance at several concentrations.

Test [2] can be described thus: Panc-1005 Cancer Cell Toxicity qHTS against the NCATS CANVASS Library (AID 1347349). Note: nearly all actives have a fitted effect of over 60% in size. Note: potency is the fitted concentration of half-maximal effect. In outline: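 Viability was assessed by adding CellTiter-Glo reagent to treated cultures and reading luminescence after 15min at room temperature. Treatment lasted 72 h at 37 degrees C/5% CO2, using an 11-point series on 1000 cells/well.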
Test [3] can be described thus: HEK-293 Cancer Cell Toxicity qHTS against the NCATS CANVASS Library (AID 1347355). Note: potency is the fitted concentration of half-maximal effect; nearly all actives have a fitted effect of over 65% in size. Summed up:
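qHTS cytotoxicity: compounds tested in 11 concentrations on 1000 seeded cells per well over 72 h; bortezomib served as control; signal from CellTiter-Glo luminescence.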

Test [4] can be described thus: SDT Cancer Cell Toxicity qHTS against the NCATS CANVASS Library (AID 1347365). Note: nearly all actives have a fitted effect of over 60% in size. Note: potency is the fitted concentration of half-maximal effect. In outline: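 Dispense 500 SDT cells per well; pin-transfer compounds; incubate 72 hr at 37C, 5% CO2, 95% RH; add CellTiterGlo and read luminescence.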
The nature of test [5]: qHTS for Hypoxia signaling pathway (HIF-1) antagonists against the NCATS CANVASS Library (AID 1347374).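 For activity change, negative = inhibition: HRE-bla ME-180 cells stimulated with cobalt chloride to stabilize HIF-1alpha; % is set by controls: 0 for no effect and ±100 for the full control effect.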 Note: nearly all actives have a fitted effect of over 60% in size. Note: potency is the fitted concentration of half-maximal effect. Summed up: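 HRE-bla ME-180 cells (2,000/well, 0.5% dialyzed FBS) were pre-incubated 5 h, then given an 11-point compound series plus CoCl2 (60 uM solution as added) for 17 h at 37C. CCF4 β-lactamase read (ex 405, em 460/530 nm) after 2 h at RT.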
The nature of test [6]: qHTS for Activators of p53 Stress Response Pathway screened against the NCATS CANVASS Library (AID 1347388). Note: 0% is about no effect. Summed up:
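p53RE-bla HCT-116 cells (4000/well) were pre-incubated for 5 h, then treated with compound (11 points) for 16 h at 37C. After 2 h with CCF4, the 460/530 nm ratio gave reporter activation; CellTiter-Glo measured viability.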

Test [7] in a line: Confirmatory screen NINDS Rhodamine qHTS for Zika virus inhibitors (AID 1347161).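 For activity change, negative = inhibition: purified Zika NS2B-NS3 protease with linked NS2B cofactor domain and Rhodamine110 peptide substrate; plate controls were no-inhibitor control for no effect and no-enzyme control for full effect.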 Note: nearly all actives have a fitted effect of over 60% in size. Note: potency is the fitted concentration of half-maximal effect. In outline: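 Enzyme (25 nM, linked NS2B-NS3) was preincubated 15 min with compound in 10 mM Tris-HCl pH 8.0, 0.01% Tween 20. Rhodamine110 substrate (1.5 microM) was then added and fluorescence read at start and after 15 min.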
A short description of test [8]: qHTS to identify inhibitors of the type 1 interferon - major histocompatibility complex class I in skeletal muscle: primary screen against the NCATS Mechanism Interrogation Plate v5.0 (MIPE) Libary (AID 1347411).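 Note: plate controls were vehicle for no effect and reference inhibitor for full effect; nearly all actives have a fitted effect of over 65% in size.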 In outline:
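Cells were genome-edited human myoblasts carrying a HiBit tag on endogenous HLA-B. They were treated with IFN-beta (4.0 ng/ml) and titrated compounds (top 46 uM) for 24 hrs before lytic HiBiT detection.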

The target in test [9] is Glutathione peroxidase 1 (Homo sapiens) (UniProt P07203). Put plainly: Primary qHTS Assay for Inhibitors of Recombinant Selenoprotein Glutathione Peroxidase 1 (GPX1) (AID 1845191). Note: nearly all actives have a fitted effect of over 65% in size. Summed up: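 GR-coupled assay: compounds preincubated 30 min at room temperature with GPX1, then reaction started with CHP; final 10 nM GPX1, 1 mM GSH, 0.5 mM CHP, 0.5 mM NADPH, 100 nM GR, 0.01% BSA, pH 7.5 Tris buffer. NADPH fluorescence (340/450 nm) read at 0 and 15 min.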

The nature of test [10]: qHTS drug screen for cell cycle checkpoint inhibitors in PARPi-resistant BRCA-mutant ovarian cancer cell lines. (AID 1963452; calls by dose curve). The conditions noted are these: PEO1/OlaR viability, CellTiter-Glo luminescence, 96 h, stronger effect = lower value. Summed up: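 PEO1, PEO4 and PEO1/OlaR ovarian cancer cells, 600 per well, exposed 96 h at 37C to a dilution series. Viability read by CellTiter-Glo luminescence, normalized to DMSO and empty wells; activity summarized as Z-AUC.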

Test [11] is described as follows: Vero-766 cells viability qHTS against the NCATS CANVASS Library: Counterscreen for Zika virus inhibition assay (AID 1347394). Note: nearly all actives have a fitted effect of over 60% in size. Note: potency is the fitted concentration of half-maximal effect. In outline:
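Vero 766, no virus; 1000 cells/well; o/n attach; cpd 11-pt; 72 h, 37C, 5% CO2; CTG luminescence; cell-free media wells = 100% inhibition.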

The nature of test [12]: A2780 Cisplatin Sensitive Ovarian Cancer Cell Toxicity qHTS against the NCATS CANVASS Library (AID 1347353). Summed up: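 Seventy-two-hour exposure of cisplatin-sensitive A2780 ovarian cells to an 11-concentration qHTS series; cytotoxicity is inferred from loss of ATPLite luminescence. Bortezomib titration served as positive control.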
A short description of test [13]: DH5-alpha competent E. coli microbial cell viability qHTS against the NCATS CANVASS Library (AID 1347377). The conditions noted are these: outcome: dose series up to 46.1 µM unless noted. Summed up:
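Cell viability of competent DH5-alpha E. coli is scored from ATP content by luminescence. Cells sit overnight at 37C with compound across an 11-point concentration series.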

Test [14] can be described thus: Confirmation and Secondary Assay for Modulators of Hemoglobin Beta Chain Splicing at IVS2 654 locus (AID 910).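 Note: HeLa cells stably carrying EGFP split by mutant beta-globin IVS2-654 intron; % of control where 0% means no effect.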 Summed up: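 HeLa cells stably expressing EGFP interrupted by β-globin IVS2-654 intron, seeded overnight in Opti-MEM/2% FCS, then treated 2 days at 37 °C. Restored splicing read as total peak GFP intensity per well by laser scanning cytometry (488 nm excitation, 500–520 nm emission); 500 nM antisense PNA as control.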

Test [15] is described as follows: Confirmation and Secondary Assay for Modulators of Hemoglobin Beta Chain Splicing at IVS2 705 locus (AID 930).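 Note: HeLa cells stably expressing the EGFP-705 splicing reporter; GFP fluorescence per well restored by corrected splicing of the IVS2-705 intron in EGFP; % of control where 0% means no effect.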 Summed up: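 Per-well GFP, captured at 1 x 8 µm resolution with 488 nm excitation, served as the read-out for HeLa EGFP-705 cells incubated 2 days with test compound versus DMSO.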
Test [16] in a line: qHTS Assay for Lipid Storage Modulators (AID 1519; calls by dose curve; for activity change, negative = inhibition: % is set by controls: 0 for no effect and ±100 for the full control effect). To be noted: Drosophila S3 cells, BODIPY lipid droplet/cell ratio, laser cytometry, cells loaded with oleic acid. In outline:
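Cells seeded at 5,000 per well were treated with compounds over a concentration series and loaded with oleic acid (400 uM, as added). Lipid droplet fluorescence (488 nm excitation, 500-530 nm channel) was read by laser-scanning cytometry and normalized to 20 uM Triacsin C.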

In test [17] the test system is Zika virus NS2B-NS3 protease (linked construct). The test can be described thus: 384 well plate NINDS Rhodamine confirmatory qHTS for Zika virus inhibitors (AID 1347164).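 Note: fluorescence from protease cleavage of Ac-LKRR-rhodamine 110 substrate; potency is the fitted concentration of half-maximal effect; nearly all actives have a fitted effect of over 65% in size.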 In outline: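 Enzyme (final 5/30/60 nM) + cpd (DMSO), ~15 min; add Ac-LKRR-Rd 10 microM final; 25 min RT, dark; FI ex 485/em 538; normalized to no-enzyme, no-inhibitor ctrls; aprotinin intraplate ctrl.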

SMILES strings stand for the structures. Inconclusive results are not listed. Activity calls are given as the source filed them. Unless noted, calls come from the whole dose curve; as a rule, active = well fitted curve in the direction sought with a large enough effect; inconclusive = small, poorly fitted or top-dose-only effect, or another doubt; inactive = no such curve, though single readings can be large; an effect the other way counts as inactive or inconclusive.

Chain of Glutathione peroxidase 1 (Homo sapiens) (P07203 whole entry, looked up): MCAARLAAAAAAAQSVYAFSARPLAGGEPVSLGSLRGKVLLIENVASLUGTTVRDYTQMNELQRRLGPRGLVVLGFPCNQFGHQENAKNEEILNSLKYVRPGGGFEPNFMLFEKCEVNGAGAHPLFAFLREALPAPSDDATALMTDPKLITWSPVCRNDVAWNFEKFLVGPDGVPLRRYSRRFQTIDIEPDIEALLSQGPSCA

As for `C/C=C1/CN2C3CC1C1C=CC(=O)N4c5ccccc5[C@@]3(C[C@@H]2C2=C[C@H]3C5CC6N(CC[C@@]67c6ccccc6N(C2=O)[C@@H]37)C/C5=C/C)[C@H]14` (stereo partly specified), the Potency in test [1] was 15.6 µM (active); in test [2], 7.49 µM (active); in [3], 9.35 µM (active); in [4], 10.5 µM (active).
Take `COC(=O)C1=C[C@]23C[C@@H](C)CC[C@@H]2[C@@]2(C)CC[C@@H](C(C)C)[C@@](O)(O3)[C@@H]12`: the Potency in test [1] was 44 µM (active). Also, the Potency result in test [2], in test [5] and in test [6] was “inactive” in each case.
For `CN(C)c1cc(NC(=O)CNC(C)(C)C)c(O)c2c1C[C@H]1C[C@H]3[C@H](N(C)C)C(=O)C(C(N)=O)=C(O)[C@]3(O)C(=O)C1=C2O`, in [7], the Potency is 1.97 µM (active). Moreover, the Potency entry in test [8] and in test [9] was “inactive” in each case. In addition, the values for the Z-AUC in [10], in test [10] (measured here: PEO1 parental Z-AUC) and in test [10] (measured here: PEO4 Z-AUC) were 1.31 (inactive), 1.13 and 1.05, respectively.
As for `CCC(=O)N[C@@H](C[C@H](C)C(Cl)(Cl)Cl)C(=O)N1C(=O)C=C(OC)[C@@H]1C[C@H](C)CCl`, the Potency entry in [1], in test [4] and in test [11] was “inactive” throughout.
`CCOC(=O)c1ccc(CN(Cc2ccc(Br)cc2)S(=O)(=O)c2cccc(C(F)(F)F)c2)cc1`: the Potency result in test [7] is “inactive”.
`C/C(=C\[C@H](C)C(=O)C[C@H](O)CC1CC(=O)NC(=O)C1)[C@@H]1OC(=O)CCCC/C=C/C[C@@H](O)[C@@H]1C`: the Potency result in test [1], in test [6] and in test [11] was “inactive” each time. In addition, in [12], the Potency is 2.35 µM (active). The outcome in test [13] was inactive.
Turning to `CC[C@H](O)CCCCC[C@@H]1NC(=O)[C@H]2CCCCN2C(=O)[C@H]([C@H](C)CC)NC(=O)[C@H](Cc2cn(OC)c3ccccc23)NC1=O`, the Potency in test [1] is 15.6 µM (active); in test [12], 23.5 µM (active); in test [11] it was 6.6 µM (active).
Take `CO[C@H]1/C=C/CCCCC(=O)O[C@@H](/C(C)=C/[C@H](C)C(=O)C[C@H](O)CC2CC(=O)NC(=O)C2)[C@@H](C)C1`: the Potency in test [1] was 49.3 µM (active); in [12], 4.69 µM (active); in [4], 4.69 µM (active). In addition, in test [13], the compound was called inactive. Besides, the Potency entry in [11] is “inactive”.
Take `CC1COC2=C1C(=O)C(=O)c1c2ccc2c1CCCC2(C)C` (stereo unspecified): the compound was called inactive in [14] and in test [15]. In test [16] (at 57.5 µM (top of the series)), the activity change, negative = inhibition is 2.92% (inactive). The max response is -7.49% in test [16] (measured here: cell count channel max response) and -5.49% in test [16] (measured here: lipid channel max response). Moreover, the Potency in test [17] was 79.4 µM (active).
For `C/C(=C\[C@H](C)C(=O)/C=C/CC1CC(=O)NC(=O)C1)[C@@H]1OC(=O)/C=C/CC/C=C/C[C@@H](O)[C@@H]1C`, the values for the Potency in test [1], in test [12] and in test [5] were 31.1 µM (active), 1.18 µM (active) and 1.33 µM (active), respectively. The compound was called inactive in test [13]. Further, the Potency entry in [11] was “inactive”.
Turning to `Cc1cc(C)c(O)c(C(=O)CC2CC(=O)NC(=O)C2)c1`, in [1], the Potency result is “inactive”. Also, the figures for the Potency in test [4] and in [5] were 1.32 µM (active) and 7.47 µM (active), respectively. The result in test [13] was inactive.
